Measured values reported in PubChem BioAssay (NCI).
Compounds without any hit were thinned out: in the full panel of roughly 79,000, 15% have a hit. Active and inactive are the calls of the source. Rule as the data show it: active = growth inhibition above about 70%; inactive = the rest.

What was measured:
[1] = NCI Yeast Anticancer Drug Screen. Data for the wt1 strain (AID 149);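 also: 0% = growth of vehicle-treated wt1 cultures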; details: S. cerevisiae wt1 strain (SPY 50644) growth inhibition, stronger effect = higher value
How it was run: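 Vehicle-normalised growth inhibition; strain wt1; compound exposure.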

[2] = NCI Yeast Anticancer Drug Screen. Data for the rad50EPP+ strain (AID 151);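 also: 0% = growth of vehicle-treated control cultures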; details: S. cerevisiae rad50 mutant strain, stronger effect = higher value
How it was run: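 Vehicle-normalised growth inhibition; rad50EPP+ yeast strain, altered in DNA damage repair, compound-treated.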

[3] = NCI Yeast Anticancer Drug Screen. Data for the mgt1 strain (AID 153); details: S. cerevisiae mgt1 mutant growth inhibition, stronger effect = higher value
How it was run: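 Vehicle-normalized growth inhibition is determined in mgt1 yeast, a strain selected for a defined alteration in DNA repair or cell cycle control.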

[4] = NCI Yeast Anticancer Drug Screen. Data for the rad50 strain (AID 155);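 also: 0% = growth of vehicle-only cultures of the same strain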; details: S. cerevisiae rad50 strain growth inhibition, stronger effect = higher value
How it was run: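 A DNA repair-deficient yeast mutant serves as the test organism; compound-induced growth inhibition is calculated against vehicle-treated cells.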

[5] = NCI Yeast Anticancer Drug Screen. Data for the mec2-1 strain (AID 157); details: S. cerevisiae mec2-1 strain, stronger effect = higher value
How it was run: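 Mutant yeast (mec2-1) grown with compound; growth inhibition relative to vehicle control reported.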

[6] = NCI Yeast Anticancer Drug Screen. Data for the rad14 strain (AID 159);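 also: 0% = growth of vehicle-treated control cultures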; details: S. cerevisiae rad14 strain growth inhibition, stronger effect = higher value
How it was run: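 Vehicle-treated cultures served as the baseline for growth inhibition of a DNA repair-mutant yeast strain exposed to each compound.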

[7] = NCI Yeast Anticancer Drug Screen. Data for the sgs1 mgt1 strain (AID 161);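 also: 0% = growth of cultures given vehicle only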; details: S. cerevisiae sgs1 mgt1 strain, stronger effect = higher value
How it was run: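 Percent growth inhibition was derived by comparing compound-exposed mutant yeast with vehicle-exposed cultures. The strain carries alterations in DNA damage repair.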

[8] = NCI Yeast Anticancer Drug Screen. Data for the CLN2oe strain (AID 163);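 also: 0% = growth of vehicle-only control cultures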; details: S. cerevisiae CLN2oe strain, stronger effect = higher value
How it was run: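 Compounds are applied to yeast harbouring a defined cell-cycle control change; reduced growth compared with vehicle-treated controls gives the value.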

[9] = NCI Yeast Anticancer Drug Screen. Data for the cln2 rad14 strain (AID 165);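 also: 0% = growth equal to vehicle treated cultures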; details: S. cerevisiae cln2 rad14 strain, stronger effect = higher value
How it was run: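 Readout is yeast growth inhibition versus vehicle-treated controls, using a strain with cln2 and rad14 alterations exposed to compound.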

[10] = NCI Yeast Anticancer Drug Screen. Data for the bub3 strain (AID 167); details: S. cerevisiae bub3 mutant strain, stronger effect = higher value
How it was run: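 Inhibition values come from growth of compound-treated mutant yeast normalised to vehicle-treated controls.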

[11] = NCI Yeast Anticancer Drug Screen. Data for the wt2 strain (AID 169);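 also: 0% = growth of vehicle-treated yeast cultures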; details: S. cerevisiae wt2 strain growth inhibition, stronger effect = higher value
How it was run: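 Against vehicle-treated controls, the growth of yeast exposed to each compound was compared, and the inhibition was recorded.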

[12] = NCI Yeast Anticancer Drug Screen. Data for the mlh1 strain (AID 171);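 also: 0% = growth of vehicle-treated control cultures of the same strain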; details: S. cerevisiae mlh1 strain growth inhibition, stronger effect = higher value
How it was run: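 Measured: yeast growth. Reference: vehicle-treated controls. Organism: strain with a defined alteration affecting DNA damage repair or cell cycle control, treated with compound.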

[13] = NCI Yeast Anticancer Drug Screen. Data for the sgs1 strain (AID 173);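 also: 0% = growth of vehicle-only control cultures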; details: S. cerevisiae sgs1 mutant, stronger effect = higher value
How it was run: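 Each compound was added to cultures of the altered yeast strain. Growth was recorded, and inhibition was derived by comparison with vehicle controls.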

[14] = NCI Yeast Anticancer Drug Screen. Data for the mlh1 rad18 strain (AID 175); details: S. cerevisiae mlh1 rad18 strain growth inhibition, stronger effect = higher value
How it was run: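 Genetically defined yeast (DNA repair-deficient) exposed to compounds; growth inhibition determined relative to vehicle.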

[15] = NCI Yeast Anticancer Drug Screen. Data for the rad18 strain (AID 177); details: S. cerevisiae rad18 mutant growth inhibition, stronger effect = higher value
How it was run: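 Vehicle-treated cultures served as the baseline for scoring compound-induced growth inhibition in DNA-repair-mutant yeast.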

[16] = at 5.0 µM (retest, dose inferred, filed as 0.5)
[17] = at 50.0 µM (retest, dose inferred, filed as 5.0)

Measured: growth inhibition

Cc1cc(N(CCOS(C)(=O)=O)CCOS(C)(=O)=O)ccc1C=O
inactive: [1]; at 1.2 µM 27% | [1]; at 3.7 µM 28% | [1]; at 11.0 µM 32% | [1]; at 33.0 µM 37% | [1]; at 100.0 µM 31% | [2]; at 1.2 µM 15% | [2]; at 3.7 µM 45% | [2]; at 11.0 µM 34% | [2]; at 33.0 µM 30% | [2]; at 100.0 µM 15% | [3]; at 1.2 µM 14% | [3]; at 3.7 µM 26% | [3]; at 11.0 µM 34% | [3]; at 33.0 µM 41% | [3]; at 100.0 µM 44% | [4]; at 1.2 µM 4% | [4]; at 3.7 µM 16% | [4]; [16] 29% | [4]; at 11.0 µM 26% | [4]; at 33.0 µM 43% | [4]; [17] 57% | [4]; at 50.0 µM 50% | [4]; at 100.0 µM 66% | [5]; at 1.2 µM 6% | [5]; at 3.7 µM 23% | [5]; [16] 24% | [5]; at 11.0 µM 24% | [5]; at 33.0 µM 41% | [5]; [17] 57% | [5]; at 50.0 µM 54.8% | [5]; at 100.0 µM 68% | [6]; at 1.2 µM 20% | [6]; at 3.7 µM 36% | [6]; at 11.0 µM 50% | [6]; at 33.0 µM 64% | [7]; [16] 13% | [7]; [17] 38% | [7]; at 50.0 µM 12.8% | [8]; at 1.2 µM 2% | [8]; at 3.7 µM 9% | [8]; at 11.0 µM 10% | [8]; at 33.0 µM 36% | [8]; at 100.0 µM 34% | [9]; [16] 34% | [9]; [17] 45% | [9]; at 50.0 µM 36.9% | [10]; at 1.2 µM 16% | [10]; at 3.7 µM 17% | [10]; [16] -3% | [10]; at 11.0 µM 4% | [10]; at 33.0 µM 18% | [10]; [17] 13% | [10]; at 50.0 µM 4.7% | [10]; at 100.0 µM 34% | [11]; at 1.2 µM -45% | [11]; at 3.7 µM -46% | [11]; at 11.0 µM -43% | [11]; at 33.0 µM 1% | [11]; at 100.0 µM 33% | [12]; at 1.2 µM 14% | [12]; at 3.7 µM 28% | [12]; at 11.0 µM 24% | [12]; at 33.0 µM 52% | [12]; at 100.0 µM 60% | [13]; at 1.2 µM 19% | [13]; at 3.7 µM 22% | [13]; at 11.0 µM 39% | [13]; at 33.0 µM 51% | [13]; at 100.0 µM 58% | [14]; [16] 56% | [15]; at 1.2 µM 29% | [15]; at 3.7 µM 50%
active: [6]; at 100.0 µM 83% | [14]; [17] 88% | [14]; at 50.0 µM 82.5% | [15]; at 11.0 µM 70% | [15]; at 33.0 µM 86% | [15]; at 100.0 µM 89%

CCOC(=O)/C=C1\CCCn2c1ncc(C(=O)OCC)c2=O
inactive: [1]; at 1.2 µM 2% | [1]; at 3.7 µM 5% | [1]; at 11.0 µM 6% | [1]; at 33.0 µM 10% | [1]; at 100.0 µM 17% | [2]; at 1.2 µM -1% | [2]; at 3.7 µM -2% | [2]; at 11.0 µM -2% | [2]; at 33.0 µM -4% | [2]; at 100.0 µM -1% | [3]; at 1.2 µM 3% | [3]; at 3.7 µM 2% | [3]; at 11.0 µM 6% | [3]; at 33.0 µM -2% | [3]; at 100.0 µM 26% | [4]; at 1.2 µM -1% | [4]; at 3.7 µM -8% | [4]; [16] 8% | [4]; at 11.0 µM -3% | [4]; at 33.0 µM 20% | [4]; [17] 30% | [4]; at 50.0 µM 69.5% | [4]; at 100.0 µM 31% | [5]; at 1.2 µM 3% | [5]; at 3.7 µM 4% | [5]; [16] -5% | [5]; at 11.0 µM 7% | [5]; at 33.0 µM 17% | [5]; [17] 42% | [5]; at 100.0 µM 32% | [6]; at 1.2 µM 4% | [6]; at 3.7 µM 2% | [6]; at 11.0 µM 7% | [6]; at 33.0 µM 12% | [6]; at 100.0 µM 18% | [7]; [16] 4% | [7]; [17] 9% | [8]; at 1.2 µM 3% | [8]; at 3.7 µM 4% | [8]; at 11.0 µM 7% | [8]; at 33.0 µM 12% | [8]; at 100.0 µM 13% | [9]; [16] -25% | [9]; [17] 24% | [9]; at 50.0 µM 55.7% | [10]; at 1.2 µM 2% | [10]; at 3.7 µM 0% | [10]; [16] -13% | [10]; at 11.0 µM 4% | [10]; at 33.0 µM 10% | [10]; at 50.0 µM 59.5% | [10]; at 100.0 µM 28% | [11]; at 1.2 µM 1% | [11]; at 3.7 µM 2% | [11]; at 11.0 µM 4% | [11]; at 33.0 µM 11% | [11]; at 100.0 µM 28% | [12]; at 1.2 µM 2% | [12]; at 3.7 µM 3% | [12]; at 11.0 µM 8% | [12]; at 33.0 µM 15% | [12]; at 100.0 µM 38% | [13]; at 1.2 µM 3% | [13]; at 3.7 µM 5% | [13]; at 11.0 µM 6% | [13]; at 33.0 µM 24% | [13]; at 100.0 µM 51% | [14]; [16] 8% | [14]; [17] 48% | [15]; at 1.2 µM 1% | [15]; at 3.7 µM 5% | [15]; at 11.0 µM 14% | [15]; at 33.0 µM 30% | [15]; at 100.0 µM 55%
active: [5]; at 50.0 µM 77% | [7]; at 50.0 µM 81.7% | [10]; [17] 94% | [14]; at 50.0 µM 89.8%
